In PubChem BioAssay (NCATS):
Records with an inconclusive call do not appear. The source made the active and inactive calls. Calls follow the shape of the dose curve; as a rule, active = well fitted inhibition curve with a large enough effect; inconclusive = small, poorly fitted or top-dose-only effect; inactive = no such curve, though single readings can be large or run the other way.

Tested on: Zika virus NS2B-NS3 protease (linked construct)
Experiment: Primary screen NINDS Rhodamine qHTS for Zika virus inhibitors (AID 1347160); also: nearly all actives have a fitted effect of over 55% in size
Conditions: purified NS2B-NS3 protease, Rhodamine110 substrate fluorescence; series mostly up to 57.1 µM; activity change, negative = inhibition: at the top concentration
Excerpt: Avindra Nath, Ph.D., National Institute of Neurological Disorders and Stroke (NINDS), Bethesda, MD
Radhakrishnan Padmanabhan, Ph.D., Georgetown University (GU), Washington D.C.
Zika Virus causes congenital defects, including microcephaly and is associated with Guillain-Barre syndrome, eningoencephalitis and myelitis in infected adult. […] Using a target-based approach, we hope to establish a screening paradigm to uncover novel, cell-active NS2B-NS3 protease (Zika Virus) specific inhibitors from NCATS' collection of small molecules using qHTS.
Four assay panel was created to identify potential Zika Virus inhibitors. Namely, (1) GU unlinked NS2B-NS3 AMC tagged protease qHTS, (2) GU unlinked NS2B-NS3 Rhodamine tagged protease qHTS, (3) NINDS linked NS2B-NS3 AMC tagged protease qHTS, (4) NINDS linked NS2B-NS3 Rhodamine tagged protease qHTS. Active compounds were re-acquired and re-screened to confirm inhibition. Inhibitors were further screened against various confirmatory and counterscreens in dose response format.
Early Translation Branch (ETB)
National Center for Advancing Translational Sciences (NCATS), Rockville, MD
National Institute of Health (NIH), Bethesda, Maryland
For the linked assay, Nath lab (NINDS) provided the purified linked NS2B-NS3 protease which is consists of hydrophilic domain of NS2B linked to the NS3 protease domain by a flexible (-[…]-) linker. Control compound aprotinin is obtained from Thermo Scientific (#78432; Waltham, Massachusetts). Rhodamine110 substrate ([N-Cbz]-Nle-Lys-Arg-Arg-Rhod110-Arg-Arg-Lys-Nle-[N-Cbz]) was purchased from either Genscript or Bachem.
1536-well Protease (Rhodamine110 Substrate) Assay:
Briefly, 3 microL of enzyme (25 nM final concentration), in assay buffer (10 mM Tris-HCl pH 8.0 with 0.01% Tween 20) were dispensed into a 1,536-well solid-bottom black plate (Greiner Bio One, Monroe, NC). Twenty-three nL of compounds (final concentration range 7.28 nM to 114 microM) or control Aprotinin (final concentration range 3.47 nM to 114 microM) were transferred via Wako Pin-tool (Wako Automation, Richmond, VA). Samples were incubated (room temperature, protected from light) for 15 minutes followed by a 1 microL Rhodamine110 substrate addition (1.5 microM final concentration). Plates were then immediately read on a ViewLux High-throughput CCD imager (PerkinElmer, Waltham, MA) equipped with FITC fluorescence optics (480(20) nm excitation, 540(25) nm emission), then incubated (room temperature, protected from light) for 15 minutes (~15% conversion). The change in fluorescence intensity over the 15-minute reaction period was normalized against no-inhibitor and no-enzyme controls and the resulting percent inhibition data were fitted to a 4-parameter Hill equation. Aprotinin was used as intraplate control.
% is scaled to controls: 0 for no effect and ±100 for the full control effect; potency is read from the fitted curve at half-maximal effect.

Compound	activity change, negative = inhibition	outcome	Potency
CN1C(=O)CN=C(c2ccccc2Cl)c2cc(Cl)ccc21	11.1% (inactive)	–	–
CC(=O)OC[C@]12[C@H](OC(C)=O)C(=O)[C@@H]3[C@@H](O)[C@@]14O[C@@]3(C)COC(=O)c1cccnc1[C@@H](C)[C@H](C)C(=O)O[C@@H]([C@H](OC(C)=O)[C@@H]2OC(C)=O)[C@]4(C)O	-11.2% [at 15.1 µM] (inactive)	–	–
CN1C(=O)N(c2ccc(C#N)c(C(F)(F)F)c2)C(=O)[C@@]1(CO)c1ccccc1	7.01% (inactive)	–	–
CN1Cc2c(ccc3c2OCO3)[C@@H]2[C@H]1c1cc3c(cc1C[C@@H]2O)OCO3	-0.682% [at 33.1 µM] (inactive)	–	–
COc1cc2c(cc1O)C1(C)CCC(O)C(C)(C)C1CC2=O (stereo not given)	–	inactive	–
O=C1CN=C(c2cccc(Br)c2)c2oc3ccccc3c2N1	-6.56% (inactive)	–	–
C/C=C(\C)C(=O)O[C@@H]1[C@@H](C)[C@]2(O)C3C=C(C)C(=O)[C@@]3(O)CC(CO)=C[C@H]2C2C(C)(C)[C@@]21OC(=O)C(C)CC (stereo not given in full)	–	inactive [at 33.1 µM]	–
Cc1sc2c(c1C)C(c1ccc(Cl)cc1)=N[C@@H](CC(N)=O)c1nnc(C)n1-2	-0.739% (inactive)	–	–
COc1ccc2c3c([nH]c2c1)C(C=C(C)C)N1C(=O)C2CCCN2C(=O)C1C3 (stereo not given)	-3.68% [at 33.1 µM] (inactive)	–	–
CCCCn1cc(C(=O)c2cccc3ccccc23)c2ccccc21	18.4% (inactive)	–	–
C[C@H]1CN(CC[C@H](O)C2CCCCC2)CC[C@@]1(C)c1cccc(O)c1	–	inactive	–
C=C1C2(C)CC3C(C)(O)C4=CC(=O)OC(C)(C)C4=CCC3(C)C13C(=O)OC(C)C3(O)C2=O (stereo not given)	-24.3% [at 33.1 µM] (inactive)	–	–
COC1C=CC23c4cc5c(cc4COC2(O)CN(C)C3C1)OCO5 (stereo not given)	16.4% [at 33.1 µM] (inactive)	–	–
CCCC[C@@H]1CC[C@H]2CCCC(CCC)N12 (stereo not given in full)	–	–	49.3 µM (active)
CC(=O)N[C@H]1CCN2CCC[C@H]12	-6.22% [at 255 µM] (inactive)	–	–
COc1ccc(CN(C(=O)[C@@H](N)Cc2c(C)cc(C(N)=O)cc2C)[C@@H](C)c2ncc(-c3ccccc3)[nH]2)cc1C(=O)O	–	inactive	–
C=C1[C@@H](C)[C@H]2[C@H](Cc3ccccc3)NC(=O)[C@]23OC(=O)/C=C/C(=O)CCC[C@@H](C)C/C=C/[C@H]3[C@@H]1O	2.07% (inactive)	–	–
CN1C[C@@H]2CN(c3ccc(-c4ccccc4)nn3)C[C@@H]2C1	18.8% (inactive)	–	–
CC[C@@]1(O)C(=O)OCc2c1cc1n(c2=O)Cc2cc3c(OC)cccc3nc2-1	–	inactive [at 33.1 µM]	–
C[N@@+]1(CC2CC2)CC[C@]23c4c5ccc(O)c4O[C@H]2C(=O)CC[C@@]3(O)[C@H]1C5	12.6% (inactive)	–	–

Compound	activity change, negative = inhibition	outcome	Potency
CC1=CC2OC3[C@H](O)C[C@@](C)([C@]34CO4)[C@@]2(CO)[C@H](O)C1=O (stereo not given in full)	46.3% (inactive)	–	–
O=C(N[C@H]1CN2CCC1CC2)c1cc2cccc(Cl)c2s1	142% (inactive)	–	–
COCC(C(=O)OC1CC2CCC(C1)N2C)c1ccccc1 (stereo not given)	9.4% (inactive)	–	–
C[C@@H](CN1CCC(n2c(=O)[nH]c3cc(Br)ccc32)CC1)NC(=O)[C@@H]1C[C@H]1c1ccccc1	382% (inactive)	–	–
CC(=O)OC[C@]12C[C@H](OC(=O)CC(C)C)C(C)=C[C@H]1O[C@@H]1[C@H](O)[C@@H](O)[C@@]2(C)[C@]12CO2	4.1% [at 33.1 µM] (inactive)	–	–
C=C(C)C(=O)O[C@H]1[C@@H]2[C@H](C)C(=O)O[C@@H]2C[C@@H](C)[C@@H]2C=CC(=O)[C@]21C	6.48% [at 33.1 µM] (inactive)	–	–
c1ccc([C@@H]2C[C@H]2NC2CCNCC2)cc1	-16.9% (inactive)	–	–
COC1CC(O[C@H]2CC[C@]3(C)C4CC[C@]5(C)[C@@H](C6=CC(=O)OC6)[C@@H](OC(C)=O)C[C@]5(O)C4CC[C@@H]3C2)OC(C)C1O (stereo not given in full)	-15.1% [at 33.1 µM] (inactive)	–	–
Nc1ncnc2c1ncn2[C@@H]1O[C@@H]2COP(O)(=S)O[C@H]2[C@H]1O (stereo not given in full)	16.2% [at 10.7 µM] (inactive)	–	–
Cc1ccc2c(c1)[C@H]1CN(C)CC[C@H]1N2C(=O)CSc1nnnn1-c1ccc(Cl)cc1	-15.7% (inactive)	–	–
COc1ccc(CCNCc2ccc(OC)c3ccccc23)cc1	102% (inactive)	–	–
CCC(C)(O)C1(C(=O)O)COC(=O)C1 (stereo not given)	-24.3% [at 112 µM] (inactive)	–	–
Cc1sc2c(c1C)C(c1ccc(Cl)cc1)=N[C@@H](CC(=O)Nc1ccc(O)cc1)c1nnc(C)n1-2	-9.41% [at 15.1 µM] (inactive)	–	–
CC[C@@H](C)[C@H]1C(=O)O[C@H](C(C)C)C(=O)N(C)[C@@H](C(C)C)C(=O)O[C@H](C(C)C)C(=O)N(C)[C@@H](C(C)C)C(=O)O[C@H](C(C)C)C(=O)N1C	-0.0882% [at 15.1 µM] (inactive)	–	–
C=CCN1CCC2(C)c3cc(O)ccc3C[C@H]1[C@H]2C	19.3% (inactive)	–	–
O=C(NCCN1CCC2(CC1)C(=O)NCN2c1cccc(F)c1)c1ccc2ccccc2c1	577% (inactive)	–	–
CCC1C2CC3C4N(C)c5ccccc5C45CC(C2C5O)N3C1O (stereo not given)	30% [at 33.1 µM] (inactive)	–	–
O=C1Nc2ccc3ncsc3c2/C1=C/c1cnc[nH]1	24.1% (inactive)	–	–
CN1CN(c2ccccc2)C2(CCN(CCCC(=O)c3ccc(F)cc3)CC2)C1=O	56.6% (inactive)	–	–
N#Cc1ccccc1-c1cc(-c2ccccn2)cn(-c2ccccc2)c1=O	-1.7% (inactive)	–	–
